From PubChem BioAssay (Tox21)
Results filed as inconclusive are left out. Activity calls are given as the source filed them. Unless noted, calls come from the whole dose curve.

Biological target: Estrogen receptor (Homo sapiens) (UniProt P03372)
Experiment: qHTS assay to identify small molecule agonists of the estrogen receptor alpha (ER-alpha) signaling pathway in the presence of an antagonist (AID 1259383); note: top concentration of the series differs between compounds; nearly all actives have a fitted effect of over 15% in size
Settings: VM7Luc4E2 cells, ERE-luciferase, +ICI-182,780, 22 h; series mostly up to 92.4 µM; activation: at the top concentration
Summary of the method: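 ER-alpha agonism measured under antagonist challenge: 10.0nM ICI-182,780 (final) plus compound, 15 concentrations, 22hr, VM7Luc4E2 ERE-luciferase cells. Read by luminescence.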
% is set by controls: 0 for no effect and ±100 for the full control effect.

Estrogen receptor (Homo sapiens), sequence (P03372 whole entry, looked up): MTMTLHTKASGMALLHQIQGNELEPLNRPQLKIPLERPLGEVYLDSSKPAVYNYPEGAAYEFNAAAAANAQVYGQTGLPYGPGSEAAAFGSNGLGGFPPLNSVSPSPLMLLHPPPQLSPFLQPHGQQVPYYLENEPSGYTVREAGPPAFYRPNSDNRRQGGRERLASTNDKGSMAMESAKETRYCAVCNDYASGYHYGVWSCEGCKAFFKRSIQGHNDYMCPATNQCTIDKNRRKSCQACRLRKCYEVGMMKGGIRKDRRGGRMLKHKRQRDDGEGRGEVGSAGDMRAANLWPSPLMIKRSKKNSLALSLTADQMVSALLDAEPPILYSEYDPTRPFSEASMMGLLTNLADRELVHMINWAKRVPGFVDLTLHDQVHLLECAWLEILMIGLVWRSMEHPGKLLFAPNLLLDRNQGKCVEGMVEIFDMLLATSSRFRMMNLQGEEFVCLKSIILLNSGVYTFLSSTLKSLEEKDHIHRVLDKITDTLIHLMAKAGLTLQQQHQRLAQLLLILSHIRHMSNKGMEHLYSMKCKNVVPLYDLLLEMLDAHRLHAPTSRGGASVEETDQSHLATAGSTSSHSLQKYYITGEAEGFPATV

Structure (SMILES)	activation
CCC1COC(=O)O1 (centres undefined)	-0.319% (inactive)
O=C1OC(=O)c2ccccc21	1.39% (inactive)
CCCOC(=O)CCCCC(=O)OCCC	-1.3% (inactive)
C=CCOCC(CO)(COCC=C)COCC=C	-0.667% [at 42.5 µM] (inactive)
CC(C)COC(=O)/C=C/c1ccccc1	6.55% (inactive)
OCCCCCCCl	-1.29% (inactive)
COCC(=O)Nc1c(I)c(C(=O)NCC(O)CO)c(I)c(C(=O)N(C)CC(O)CO)c1I (centres undefined)	-0.705% [at 42.5 µM] (inactive)
N#CCCOCCOCCC#N	0.234% (inactive)
COC(/C=C(\C)CCC=C(C)C)OC	-2.14% (inactive)
CNC(=O)NC	0.288% (inactive)
O=C(O)/C=C/c1ccccc1	0.219% (inactive)
C=CCOc1c(Br)cc(Br)cc1Br	-0.158% (inactive)
CC(CC(=O)O)CC(C)(C)C (centres undefined)	-1.15% (inactive)
COC(=O)CCC(=O)O	0.345% (inactive)
O=C1OC(=O)c2cc(Oc3ccc4c(c3)C(=O)OC4=O)ccc21	0.132% (inactive)
CCCCCC1Nc2cc(C(F)(F)F)c(S(N)(=O)=O)cc2S(=O)(=O)N1 (centres undefined)	0.0792% [at 42.5 µM] (inactive)
COC(OC)C(C)c1ccccc1 (centres undefined)	-1.13% (inactive)
Nc1ccc(S(=O)(=O)NC(=O)c2ccccc2)cc1	0.317% [at 42.5 µM] (inactive)
Nc1nc(=O)n([C@@H]2O[C@H](CO)[C@@H](O)[C@@H]2F)cc1I	-0.972% [at 42.5 µM] (inactive)

Structure (SMILES)	activation
CCCCCCCC/C=C\CCCCCCCC(=O)OC[C@@H](O)[C@H]1OC[C@H](O)[C@H]1O	-0.0288% (inactive)
O=[Si]=O	0.385% (inactive)
COc1ccc(NS(=O)(=O)c2ccc(N)cc2)nn1	0.235% [at 42.5 µM] (inactive)
O=C(Oc1ccccc1C(=O)O)c1ccccc1O	-0.765% [at 42.5 µM] (inactive)
FC(F)(F)/C(=N\OCC1OCCO1)c1ccc(Cl)cc1	0.613% (inactive)
CCCCOC(=O)C(C)OC(=O)CCC (centres undefined)	-1.14% (inactive)
CCCCCCCCC(=O)OCC	0.078% (inactive)
CCC(=O)c1ccc(O)cc1	1.26% [at 42.5 µM] (inactive)
CCCCOC(=O)[C@@H](C)Oc1ccc(Oc2ccc(C(F)(F)F)cn2)cc1	0.261% (inactive)
CCc1nccnc1C	0.0162% (inactive)
CC1=NN(c2ccc(S(=O)(=O)O)cc2)C(=O)C1N=Nc1ccccc1 (centres undefined)	0.539% (inactive)
Nc1cc(Cl)cc(S(=O)(=O)O)c1O	-1.03% (inactive)
CCN1CN(CC)CN(CC)C1	0.481% (inactive)
CC(C)CCCC(C)CC=O (centres undefined)	0.741% (inactive)
CCC(O)C(C)(C)C (centres undefined)	-0.333% (inactive)
CC(C)C(=O)c1ccccc1	-0.989% (inactive)
O=P(O)(O)OCC(O)CO (centres undefined)	-0.685% [at 42.5 µM] (inactive)
CCN(CCC#N)c1ccccc1	-0.804% (inactive)
CC(=O)/C=C/c1ccco1	-0.674% (inactive)

Test system: not listed separately
Experiment: qHTS assay to identify small molecule agonists or antagonists of the thyroid stimulating hormone receptor (TSHR) signaling pathway - wild type cell line counter screen (AID 1259384)
Settings: HEK293 wild type, cAMP HTRF counter-screen, stronger effect = higher value; series mostly up to 92.4 µM; cAMP activity change: at the top concentration
Summary of the method: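 Wild-type Hek293 cells, 800/well, 18 h at 37C, then compound with Ro20-1724 for 30 min RT. cAMP by HTRF (cAMP-d2/anti-cAMP cryptate), 1 h RT, fluorescence read. 15 concentrations, triplicates.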

Structure (SMILES)	cAMP activity change
CCC1COC(=O)O1 (centres undefined)	0.0942% (inactive)
CC(C)COC(=O)/C=C/c1ccccc1	-0.808% (inactive)
COCC(=O)Nc1c(I)c(C(=O)NCC(O)CO)c(I)c(C(=O)N(C)CC(O)CO)c1I (centres undefined)	-0.211% [at 42.5 µM] (inactive)
COC(/C=C(\C)CCC=C(C)C)OC	0.572% (inactive)
C=CCOc1c(Br)cc(Br)cc1Br	-1.38% (inactive)
O=C1OC(=O)c2cc(Oc3ccc4c(c3)C(=O)OC4=O)ccc21	1.21% (inactive)
CCCCCC1Nc2cc(C(F)(F)F)c(S(N)(=O)=O)cc2S(=O)(=O)N1 (centres undefined)	-0.376% [at 42.5 µM] (inactive)
Nc1ccc(S(=O)(=O)NC(=O)c2ccccc2)cc1	-6.63% [at 42.5 µM] (inactive)
Nc1nc(=O)n([C@@H]2O[C@H](CO)[C@@H](O)[C@@H]2F)cc1I	1.11% [at 42.5 µM] (inactive)
FC(F)(F)/C(=N\OCC1OCCO1)c1ccc(Cl)cc1	6.56% (inactive)
CCCCOC(=O)[C@@H](C)Oc1ccc(Oc2ccc(C(F)(F)F)cn2)cc1	-2.96% (inactive)
CC(C)CCCC(C)CC=O (centres undefined)	-2.07% (inactive)
CCN(CCC#N)c1ccccc1	-0.752% (inactive)
CC(=O)/C=C/c1ccco1	5.36% (inactive)

Biological target: Thyrotropin receptor (Homo sapiens) (UniProt P16473)
Experiment: qHTS assay to identify small molecule antagonists of the thyroid stimulating hormone receptor (TSHR) signaling pathway (AID 1259385); note: nearly all actives have a fitted effect of over 20% in size
Settings: TSHR-HEK293 cAMP HTRF, TSH-stimulated antagonist mode; series mostly up to 92.4 µM; activity change, negative = inhibition: at the top concentration
Summary of the method: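 TSHR-HEK293 cells (800/well) plated 18 h, then compounds with Ro20-1724 and TSH at 1.5 ng/mL final, 30 min at room temperature. cAMP quantified by HTRF (cAMP-d2/anti-cAMP-cryptate, 1 h); 15 concentrations in triplicate.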

Thyrotropin receptor (Homo sapiens), sequence (P16473 whole entry, looked up): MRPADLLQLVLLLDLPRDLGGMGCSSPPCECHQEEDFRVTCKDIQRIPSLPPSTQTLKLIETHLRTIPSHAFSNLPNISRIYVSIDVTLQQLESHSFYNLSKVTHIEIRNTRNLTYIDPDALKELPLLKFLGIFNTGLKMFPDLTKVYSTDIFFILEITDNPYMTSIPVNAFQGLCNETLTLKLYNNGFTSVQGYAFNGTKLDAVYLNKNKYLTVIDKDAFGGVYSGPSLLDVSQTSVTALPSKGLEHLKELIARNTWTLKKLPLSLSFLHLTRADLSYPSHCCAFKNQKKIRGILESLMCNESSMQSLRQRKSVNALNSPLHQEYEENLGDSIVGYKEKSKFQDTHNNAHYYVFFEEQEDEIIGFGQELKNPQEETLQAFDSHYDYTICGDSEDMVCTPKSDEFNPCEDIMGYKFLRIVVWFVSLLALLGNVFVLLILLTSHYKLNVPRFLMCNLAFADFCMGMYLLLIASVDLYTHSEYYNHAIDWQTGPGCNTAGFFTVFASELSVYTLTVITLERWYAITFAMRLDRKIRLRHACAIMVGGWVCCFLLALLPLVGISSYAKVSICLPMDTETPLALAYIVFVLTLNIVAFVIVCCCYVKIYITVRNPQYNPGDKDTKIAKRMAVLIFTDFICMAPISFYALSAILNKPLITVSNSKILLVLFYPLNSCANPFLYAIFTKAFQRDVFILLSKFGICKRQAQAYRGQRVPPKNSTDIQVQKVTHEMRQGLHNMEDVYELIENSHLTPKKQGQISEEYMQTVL

Structure (SMILES)	activity change, negative = inhibition
O=C1OC(=O)c2ccccc21	0.928% (inactive)
CCCOC(=O)CCCCC(=O)OCCC	0.101% (inactive)
C=CCOCC(CO)(COCC=C)COCC=C	-0.288% [at 42.5 µM] (inactive)
OCCCCCCCl	-5.95% (inactive)
N#CCCOCCOCCC#N	0.322% (inactive)
CNC(=O)NC	2.3% (inactive)
O=C(O)/C=C/c1ccccc1	0.476% (inactive)
COC(=O)CCC(=O)O	3.05% (inactive)
COC(OC)C(C)c1ccccc1 (centres undefined)	4.43% (inactive)
CCCCCCCC/C=C\CCCCCCCC(=O)OC[C@@H](O)[C@H]1OC[C@H](O)[C@H]1O	0.218% (inactive)
COc1ccc(NS(=O)(=O)c2ccc(N)cc2)nn1	0.747% [at 42.5 µM] (inactive)
O=C(Oc1ccccc1C(=O)O)c1ccccc1O	2.83% [at 42.5 µM] (inactive)
CCCCOC(=O)C(C)OC(=O)CCC (centres undefined)	-0.0515% (inactive)
CCCCCCCCC(=O)OCC	-5.65% (inactive)
CCc1nccnc1C	-0.502% (inactive)
Nc1cc(Cl)cc(S(=O)(=O)O)c1O	-4.17% (inactive)
CCN1CN(CC)CN(CC)C1	-1.98% (inactive)
CCC(O)C(C)(C)C (centres undefined)	-0.287% (inactive)
CC(C)C(=O)c1ccccc1	3.4% (inactive)

Test system: not listed separately
Experiment: qHTS assay to identify small molecule agonists of the estrogen receptor alpha (ER-alpha) signaling pathway in the presence of an antagonist - cell viability counter screen (AID 1259386; active = well fitted cell-killing curve with a large enough effect in the repeat runs;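 note: cells exposed to compounds for 22 h at 37 °C before the viability read; nearly all actives have a fitted effect of over 30% in size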; note: potency is the fitted concentration of half-maximal effect)
Settings: VM7Luc4E2 viability, CellTiter-Fluor fluorescence, 22 h; series mostly up to 92.4 µM; activity change, negative = cytotoxicity: at the top concentration
Summary of the method: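 Steps: 5-day stripped-FBS culture; seed and incubate 24hr; add ICI-182,780 (10.0nM final); pin 15-point compound titration; incubate 22hr at 37C; add CellTiter-Fluor at 21hr; read fluorescence.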

Structure (SMILES)	activity change, negative = cytotoxicity	Potency
CCC1COC(=O)O1 (centres undefined)	1.38% (inactive)	
O=C1OC(=O)c2ccccc21	-0.129% (inactive)	
CCCOC(=O)CCCCC(=O)OCCC	4.7% (inactive)	
C=CCOCC(CO)(COCC=C)COCC=C	4.04% [at 42.5 µM] (inactive)	
CC(C)COC(=O)/C=C/c1ccccc1	1.28% (inactive)	
OCCCCCCCl	-0.344% (inactive)	
COCC(=O)Nc1c(I)c(C(=O)NCC(O)CO)c(I)c(C(=O)N(C)CC(O)CO)c1I (centres undefined)	-6.46% [at 42.5 µM] (inactive)	
N#CCCOCCOCCC#N	5.72% (inactive)	
COC(/C=C(\C)CCC=C(C)C)OC	-1.05% (inactive)	
CNC(=O)NC	7.04% (inactive)	
O=C(O)/C=C/c1ccccc1	-24.9% (inactive)	
C=CCOc1c(Br)cc(Br)cc1Br	3.32% (inactive)	
CC(CC(=O)O)CC(C)(C)C (centres undefined)	1.35% (inactive)	
COC(=O)CCC(=O)O	6.37% (inactive)	
O=C1OC(=O)c2cc(Oc3ccc4c(c3)C(=O)OC4=O)ccc21	1.8% (inactive)	
CCCCCC1Nc2cc(C(F)(F)F)c(S(N)(=O)=O)cc2S(=O)(=O)N1 (centres undefined)	2.16% [at 42.5 µM] (inactive)	
COC(OC)C(C)c1ccccc1 (centres undefined)	-0.622% (inactive)	
Nc1ccc(S(=O)(=O)NC(=O)c2ccccc2)cc1	3.7% [at 42.5 µM] (inactive)	
Nc1nc(=O)n([C@@H]2O[C@H](CO)[C@@H](O)[C@@H]2F)cc1I	7.16% [at 42.5 µM] (inactive)	

Structure (SMILES)	activity change, negative = cytotoxicity	Potency
CCCCCCCC/C=C\CCCCCCCC(=O)OC[C@@H](O)[C@H]1OC[C@H](O)[C@H]1O	0.0076% (inactive)	
O=[Si]=O	-1.25% (inactive)	
COc1ccc(NS(=O)(=O)c2ccc(N)cc2)nn1	5.37% [at 42.5 µM] (inactive)	
O=C(Oc1ccccc1C(=O)O)c1ccccc1O	-3.11% [at 42.5 µM] (inactive)	
FC(F)(F)/C(=N\OCC1OCCO1)c1ccc(Cl)cc1	-2.7% (inactive)	
CCCCOC(=O)C(C)OC(=O)CCC (centres undefined)	1.72% (inactive)	
CCCCCCCCC(=O)OCC	0.198% (inactive)	
CCC(=O)c1ccc(O)cc1	3.3% [at 42.5 µM] (inactive)	
CCCCOC(=O)[C@@H](C)Oc1ccc(Oc2ccc(C(F)(F)F)cn2)cc1	-3.1% (inactive)	
CCc1nccnc1C	2.71% (inactive)	
CC1=NN(c2ccc(S(=O)(=O)O)cc2)C(=O)C1N=Nc1ccccc1 (centres undefined)		30.6 µM (active)
Nc1cc(Cl)cc(S(=O)(=O)O)c1O	-3.09% (inactive)	
CCN1CN(CC)CN(CC)C1	-2.36% (inactive)	
CC(C)CCCC(C)CC=O (centres undefined)	5.37% (inactive)	
CCC(O)C(C)(C)C (centres undefined)	-3.44% (inactive)	
CC(C)C(=O)c1ccccc1	-2.24% (inactive)	
O=P(O)(O)OCC(O)CO (centres undefined)	3.32% [at 42.5 µM] (inactive)	
CCN(CCC#N)c1ccccc1	-3.09% (inactive)	
CC(=O)/C=C/c1ccco1	1.33% (inactive)	
